We go through 62 compounds from PubChem BioAssay AID720540 (National Center for Advancing Translational Sciences (NCATS), 2013).

Out of some 1,300 compounds screened, about 460 (35%) were called active. Another 39% or so got no clear call; they are omitted. This is one part of the list. Values without a mark were called inactive. The call rests on the fitted dose curve; in most records, active means well fitted inhibition curve with a large enough effect; inconclusive means small, poorly fitted or top-dose-only effect; inactive means flat fitted curve, though single readings scatter.
Potency means the concentration at half of the fitted maximal effect.

Chain of Protein phosphatase EYA2 (Homo sapiens) (O00167 whole entry, looked up): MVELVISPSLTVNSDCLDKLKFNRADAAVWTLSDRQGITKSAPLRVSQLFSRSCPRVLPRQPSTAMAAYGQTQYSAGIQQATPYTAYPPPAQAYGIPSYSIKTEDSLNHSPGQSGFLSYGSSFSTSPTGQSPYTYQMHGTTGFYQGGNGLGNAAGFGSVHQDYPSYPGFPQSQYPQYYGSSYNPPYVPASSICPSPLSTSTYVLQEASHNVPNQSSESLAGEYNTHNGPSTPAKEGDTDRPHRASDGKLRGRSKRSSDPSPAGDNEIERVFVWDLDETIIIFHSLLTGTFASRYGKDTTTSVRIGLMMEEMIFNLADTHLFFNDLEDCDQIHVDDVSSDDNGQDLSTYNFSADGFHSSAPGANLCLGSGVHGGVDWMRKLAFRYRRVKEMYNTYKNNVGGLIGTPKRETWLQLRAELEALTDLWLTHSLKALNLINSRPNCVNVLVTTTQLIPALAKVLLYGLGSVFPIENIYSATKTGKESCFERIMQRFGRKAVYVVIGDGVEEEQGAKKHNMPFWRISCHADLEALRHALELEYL

The experiment has as its target Protein phosphatase EYA2 (Homo sapiens) (UniProt O00167). As to the kind of experiment: qHTS for Inhibitors of the Phosphatase Activity of Eya2: Confirmatory Assay for Cherry-picked Compounds. Further: nearly all actives have a fitted effect of over 65% in size.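 On activity change, negative = inhibition: 0% = DMSO wells and -100% = EGTA control giving full inhibition.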 The conditions noted are these: purified EYA2 phosphatase activity, qHTS confirmation; series mostly up to 46.1 µM; activity change, negative = inhibition: at the top concentration. Put shortly: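 Eya2 (0.2 uM working solution) preincubated 10 min at room temperature with compound in pH 7.5 HEPES buffer with MgCl2, BSA, DTT. OMFP added (50 uM working solution), 10 min more; fluorescence 485/525 nm, normalized to EGTA and DMSO.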
In general terms: Quantitative high-throughput screening tests each substance at several concentrations.
`Cc1ccc2cc(NC(=O)CC(CC(=O)O)c3ccccc3)ccc2n1` (configuration not stated): the Potency is 19 µM (active).

In the case of `CN(C)c1ccc(N=Nc2ccnc3ccccc23)cc1`, the Potency is 3.38 µM (active).

As to `O=S(=O)(NCCSCc1ccc(Cl)c(Cl)c1)c1ccc2c(c1)OCCO2`, the “activity change, negative = inhibition” value was -18.2%.

With `Cc1ccccc1NC(=O)C1CCN(C(=O)N2CCOc3ccccc32)CC1`, the “activity change, negative = inhibition” value is -3.15%.

As for `CCSc1nnc(-c2ccc(S(=O)(=O)N3CCOCC3)cc2)n1C`, the “activity change, negative = inhibition” value was 2.37%.

For the compound `CSc1nc(NCCOCCO)c2sc3nc(-c4ccco4)c4c(c3c2n1)CCC4`, the Potency is 7.57 µM (active).

Take `CCNc1ccc2noc3c2c1C(=O)c1ccccc1-3`: the Potency is 6.75 µM (active).

Regarding `CNc1c(Br)cc(C(O)C2=CCc3ccccc32)cc1Br` (configuration not stated), the “activity change, negative = inhibition” value was -3.84%.

As for `COc1cc(/C=C2\SC(=S)N(CCC(=O)Nc3cccc(O)c3)C2=O)cc(OC)c1OC`, the “activity change, negative = inhibition” value is -18.9%.

Consider `Nc1nc2c(c(=O)[nH]1)C(c1ccccc1)C1=C(N2)c2ccccc2C1=O` (configuration not stated), for which the Potency was 1.69 µM (active).

On to `CCCC(=O)NC(=S)Nc1sc2c(c1C(N)=O)CCC2`, for which the “activity change, negative = inhibition” value is 0.48%.

For the compound `CCOC(=O)/C(C#N)=C/c1ccc(OC(=O)c2ccccn2)cc1`, the Potency was 8.49 µM (active).

With `CCCCC(Sc1ccc2nnc(-c3ccccn3)n2n1)C(=O)O` (configuration not stated), the Potency was 16.9 µM (active).

`O=C1NC(=O)/C(=C\c2ccccc2OCc2cccc([N+](=O)[O-])c2)N1`: the “activity change, negative = inhibition” value is -27.6%.

`Cc1cc(=O)n2nc(N3CCCC(C(=O)Nc4ccc(C)c(C)c4)C3)sc2n1` (configuration not stated): the “activity change, negative = inhibition” value is -29.7%.

Turning to `O=C(c1cccc(S(=O)(=O)Nc2ccccc2Cl)c1)N1CCN(c2ccccc2O)CC1`, the Potency is 19 µM (active).

As for `O=C(O)c1ccccc1-c1ccccc1C(=O)Nc1ccc2c(c1)[nH]c(=O)c1ccccc12`, the Potency was 7.57 µM (active).

`COc1cccc(/C=N/N2C(=O)CSC2=S)c1O`: the Potency is 0.478 µM (active).

Turning to `COc1cc(CNCc2ccc(OC)cc2OC)cc(OC)c1`, the “activity change, negative = inhibition” value is -15.2%.

Regarding `Cc1ccc(NC(=O)COc2ccc(S(=O)(=O)N3CCOCC3)cc2)cc1`, the “activity change, negative = inhibition” value is -10.9%.

Consider `CCOc1ccc(Br)cc1S(=O)(=O)NC1CC(C)(C)NC(C)(C)C1`, for which the “activity change, negative = inhibition” value is -5.16%.

As for `O=C(CSc1ccc2nnc(-c3ccccn3)n2n1)Nc1ccccc1F`, the Potency was 12 µM (active).

For the compound `Cc1ccc(CN2CCN(/N=C/c3ccc(C)s3)CC2)c(C)c1`, the Potency is 15.1 µM (active).

For `NC(=O)c1c(NC(=O)c2ccc(N3C(=O)CCC3=O)cc2)sc2c1CCCC2`, the Potency is 1.51 µM (active).

Take `Cc1cccn2c(=O)c3cc(S(=O)(=O)c4ccc(F)cc4)c(=N)n(Cc4ccco4)c3nc12`: the “activity change, negative = inhibition” value is -12.7%.

As to `COC(=O)c1c(C)[nH]c(C(=O)C(C)OC(=O)C2CC(=O)N(c3ccc(C)cc3)C2)c1C` (configuration not stated), the “activity change, negative = inhibition” value is -26%.

Turning to `CCOc1ccccc1O[C@H](c1ccccc1)[C@H]1CNCCO1`, the “activity change, negative = inhibition” value is -7.05%.

On to `Cc1n[nH]c(=S)n(NC(=O)CC(=O)Nn2c(=S)[nH]nc(C)c2=O)c1=O`, for which the Potency was 1.51 µM (active).

For `NC(=O)C1CCN(CC(=O)Nc2ccc3c(c2)OCO3)CC1`, the “activity change, negative = inhibition” value was 22.6%.

On to `Clc1ccc(-n2nnnc2-c2cnc3ccccc3c2-c2ccccc2)cc1`, for which the “activity change, negative = inhibition” value is -27.9%.

For the compound `CSCc1cc(N(C)c2ccccc2)nc(-c2ccccn2)n1`, the Potency is 15.1 µM (active).

On to `Cc1c(NC(=O)c2ccco2)cccc1C(=O)NN1C(=O)c2ccccc2C1=O`, for which the “activity change, negative = inhibition” value was -17.1%.

Turning to `COc1ccc(S(=O)(=O)N2CCN(C(=O)c3cc4c(s3)CCC4)CC2)cc1`, the “activity change, negative = inhibition” value was -25.3%.

`COCCNC(=O)c1cccc(OC2CCN(Cc3ccc(F)cc3OC)CC2)c1`: the “activity change, negative = inhibition” value is -8.43%.

In the case of `COc1ccc(NC(=O)c2cc(-c3ccco3)nc3ccccc23)cn1`, the “activity change, negative = inhibition” value was -26.4%.

As to `COc1ccc(Nc2nnc(-c3ccc(C(N)=O)cc3)c3ccccc23)cc1`, the Potency was 4.78 µM (active).

For the compound `O=C(CCn1c(=O)oc2ccccc21)NCc1ccc2c(c1)OCO2`, the “activity change, negative = inhibition” value is -2.46%.

As for `Nc1nc2c(c(=O)[nH]1)C(c1cccc3ccccc13)C1=C(N2)c2ccccc2C1=O` (configuration not stated), the Potency is 7.57 µM (active).

For the compound `COC1=C(Nc2ccc(OC)cc2)C(=O)c2ccccc2C1=O`, the Potency is 6.01 µM (active).

Take `CC(C)N=c1cc2n(-c3ccc(Cl)cc3)c3ccccc3nc-2cc1Nc1ccc(Cl)cc1`: the Potency is 1.9 µM (active).

Consider `CN(C)C(CNC(=O)c1ccc2c(c1)S(=O)(=O)c1ccccc1C2=O)c1ccco1` (configuration not stated), for which the “activity change, negative = inhibition” value is -29.2%.

On to `CCCC[C@@]1(C2CCCC2)Cc2cc(OCC(=O)O)c(Cl)c(Cl)c2C1=O`, for which the “activity change, negative = inhibition” value was -29%.

On to `Oc1c(C(Nc2nc3ccccc3s2)c2ccco2)ccc2cccnc12` (configuration not stated), for which the Potency is 9.53 µM (active).

Consider `O=C(NC1CCCCC1)N1CCN(C2CCCCC2)CC1`, for which the “activity change, negative = inhibition” value was 2.04%.

Consider `O=C(Cc1ccc(F)cc1)Oc1ccc(C(=S)N2CCCC2)cc1`, for which the Potency is 15.1 µM (active).

As for `CC(C(=O)O)N1C(=O)/C(=C/C=C/c2ccco2)SC1=S` (configuration not stated), the Potency was 3.79 µM (active).

For `CN(C)c1ccc(/C=C2\C(=O)/C(=C/c3ccc(N(C)C)cc3)c3ccccc32)cc1`, the Potency is 4.26 µM (active).

`O=C(c1cccs1)N1CCC(c2nc3c(nnn3Cc3cccc(Cl)c3)c(=O)[nH]2)CC1`: the Potency is 10.7 µM (active).

Turning to `O=C(O)c1c2c(nc3ccc(S(=O)(=O)N4CCC(C(=O)NC5CCCC5)CC4)cc13)CCCCC2`, the “activity change, negative = inhibition” value was -12.6%.

Regarding `CC1CS(=O)(=O)CCN1N=Cc1ccc([N+](=O)[O-])o1` (configuration not stated), the “activity change, negative = inhibition” value is -2.82%.

As to `COc1ccc(-c2c(N)cnc(C(=O)O)c2C)c(OCc2ccccc2)c1OC`, the Potency was 19 µM (active).

For the compound `Cc1ccc(OCCSc2nc3ccccc3n2CCC(=O)O)c(C(C)C)c1`, the “activity change, negative = inhibition” value was -23.1%.

Turning to `COc1cc(NC(=O)c2cccs2)c(OC)cc1NC(=O)CCn1nnc2ccccc21`, the Potency is 16.9 µM (active).

In the case of `COc1ccc(-c2nnc(NC(=O)c3ccc(S(=O)(=O)N(C)CC4CCCO4)cc3)o2)c(OC)c1` (configuration not stated), the Potency is 21.3 µM (active).

For `O=C(Cn1ccc(=O)[nH]c1=O)Nc1nccs1`, the “activity change, negative = inhibition” value was -8.64%.

On to `Cn1ccc2c(N3CCCC3)cc3c(c21)C1CCC3C1` (configuration not stated), for which the Potency is 21.3 µM (active).

For `CCOc1ccc(S(=O)(=O)N2CCN(C)CC2)cc1NC(=O)c1ccccc1F`, the Potency is 8.49 µM (active).

Consider `CCN(CC)C(=O)CC(c1ccc(OC)cc1)c1c(OC)cc(OC)c2ccc(=O)oc12` (configuration not stated), for which the “activity change, negative = inhibition” value is -8.28%.

Turning to `COc1ccc(NC(=O)/C(C#N)=C/c2ccc(-c3ccc(Cl)c(C(=O)O)c3)o2)cc1`, the Potency is 19 µM (active).

As for `Cc1cc2oc(C(=O)N3CCN(Cc4ccccc4)CC3)c(C)c2cc1C`, the “activity change, negative = inhibition” value is -28.7%.

Regarding `O=C(Nc1ccc(F)cc1)c1ccc2[nH]c(=O)c(=O)[nH]c2c1`, the Potency was 4.78 µM (active).

For the compound `O=C(Oc1ccc2c(c1)OCC2=O)c1ccccc1`, the Potency is 4.78 µM (active).
